Counter-ions that a name gives are not always drawn.
What was measured:
Assay in all cases: Euclidean distance of Cell Painting phenotypic profile (signed KS, 77 features) to DMSO centroid (dimensionless distance); 5 or 10 uM (library dependent); higher = stronger phenotypic change vs DMSO (phenoactivity)
Details in all cases: 48 h
[1] = tested on: 786-O
Outline: (§1)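 Phenoactivity is defined as the Euclidean distance from a compound profile to the median vehicle profile. Each profile comprised 77 Harmony features, scored as signed Kolmogorov-Smirnov statistics versus same-plate vehicle wells, then plate-position corrected, correlation-weighted and replicate-averaged at the top dose. Five cancer lines and one healthy fibroblast line were exposed to library compounds for 48 h at 10 or 5 uM (0.1% DMSO final).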

[2] = tested on: A549
Outline: as §1

[3] = tested on: DU145
Outline: as §1

[4] = tested on: FB
Outline: as §1

[5] = tested on: HEPG2
Outline: as §1

[6] = tested on: OVCAR4
Outline: as §1

| Structure (SMILES) | Euclidean distance [1] | Euclidean distance [2] | Euclidean distance [3] | Euclidean distance [4] | Euclidean distance [5] | Euclidean distance [6] |
| --- | --- | --- | --- | --- | --- | --- |
| OCc1ccc(-c2ccc(-c3ccc(CO)s3)o2)s1 | 2.79 | 2.26 | 1.44 | 2.66 | 4.78 | 5.04 |
| CCCSc1ccc2[nH]c(NC(=O)OC)nc2c1 [Albendazole] | 2.6 | 2.42 | 2.81 | 2.49 | 2.15 | 2.48 |
| Cc1ccc(NC(=O)C2(c3ccc4c(c3)OC(F)(F)O4)CC2)nc1-c1cccc(C(=O)O)c1 [VX-809 (Lumacaftor)] | 1.11 | 0.637 | 1.55 | 0.88 | 0.294 | 1.02 |
| CC(C(=O)O)c1ccc(CC2CCCC2=O)cc1 (configuration not stated) [Loxoprofen] | 1.12 | 0.954 | 0.808 | 1.12 | 0.384 | 0.794 |
| CC(C)NCC(O)COc1ccc(COCCOC(C)C)cc1 (configuration not stated) [Bisoprolol fumarate] | 0.611 | 0.836 | 0.523 | 0.91 | 0.467 | 1.36 |
| O=C(O[C@@H]1Cc2c(O)cc(O)cc2O[C@@H]1c1ccc(O)c(O)c1)c1cc(O)c(O)c(O)c1 [(-)-Epicatechin gallate] | 1.61 | 0.725 | 1.16 | 1.3 | 0.724 | 0.782 |
| c1cc(CN2CCCNCCNCCCNCC2)ccc1CN1CCCNCCNCCCNCC1 [Plerixafor (AMD3100)] | 0.664 | 1.12 | 0.673 | 0.848 | 0.976 | 1.03 |
| CC(C)c1c(C(=O)Nc2ccccc2)c(-c2ccccc2)c(-c2ccc(F)cc2)n1CC[C@@H](O)C[C@@H](O)CC(=O)O [Atorvastatin Calcium] | 2.68 | 1.33 | 1.15 | 3.05 | 2.23 | 1.8 |
| CNC(CC(=O)O)C(=O)O [NMDA (N-Methyl-D-aspartic acid)] | 0.691 | 1.26 | 0.677 | 0.867 | 0.901 | 0.706 |
| CCOc1ccccc1OCCN[C@H](C)Cc1ccc(OC)c(S(N)(=O)=O)c1 [Tamsulosin] | 1.91 | 1.28 | 1.73 | 1.01 | 1.38 | 1.6 |
| CCCN1CCCC[C@H]1C(=O)Nc1c(C)cccc1C [Ropivacaine Mesilate] | 0.655 | 0.72 | 1.14 | 0.717 | 0.914 | 0.946 |
| NC(=O)OCC(COC(N)=O)c1ccccc1 [Felbamate] | 1.13 | 0.883 | 0.57 | 1.58 | 0.405 | 0.882 |
